Several values for one entry are separate records, joined by “and”; a condition that tells them apart may be missing. Identical values can stand only once. Results filed as inconclusive are left out. Activity calls are given as the source filed them. Unless noted, calls come from the whole dose curve; as a rule, active = well fitted curve in the direction sought with a large enough effect; inconclusive = small, poorly fitted or top-dose-only effect, or another doubt; inactive = no such curve, though single readings can be large; an effect the other way counts as inactive or inconclusive.
Legend:
[1] = Cell Viability - NIH 3T3 (AID 541); conditions: NIH 3T3 cell viability, qHTS; activity change, negative = cytotoxicity: at 92.2 µM (top of the series);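 note: cells exposed to compound for 40 hours; plate controls were DMSO alone for no effect and tamoxifen positive control for full effect; nearly all actives have a fitted effect of over 25% in size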
In short: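 AC50 values reflect concentration-dependent loss of intracellular ATP in NIH 3T3 cells after 40 hr treatment in complete culture medium, quantified by luciferase-based luminescence.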

[2] = Cellular Toxicity (caspase-3) Mesangial (AID 660);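 note: combined caspase 3 and 7 activity read by Caspase-Glo luminescence; cells exposed to compound for 16 h before the caspase read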
In short: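 Concentration-response qHTS: compound-induced rise in caspase 3/7 luminescence in human mesangial cells after 16 h, normalized to DMSO and 100 uM tamoxifen controls.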

[3] = Cell Viability - LYMP2-017 (AID 972);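 note: cells exposed to compound for 24 hours at 37 °C; % is set by controls: 0 for no effect and ±100 for the full control effect; nearly all actives have a fitted effect of over 55% in size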
In short: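 Steps: plate 2500 lymphoblastoid cells per well; incubate 5 hr at 37 C; add compound across a concentration series and incubate 24 hr at 37 C; add CellTiter-Glo and read luminescence after 30 min at room temperature; fit Hill curves for AC50.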

[4] = biological target: Estrogen receptor (Homo sapiens) (UniProt P03372); assay: qHTS assay for small molecule antagonists of estrogen receptor alpha signaling (AID 588513; active = well fitted curve in the direction sought with a large enough effect in the signal ratio, with a control signal flat, not every such curve was filed as active; the % refers to the signal ratio; note: % is set by controls: 0 for no effect and ±100 for the full control effect)
In short: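 Fluorescence from CCF4 substrate after 2 h at room temperature gave reporter activity; cells had been exposed to compound and 0.5nM 17-beta-estradiol for 18 h at 37 C. Hill-equation fitting yielded IC50 and maximal response.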

[5] = biological target: Estrogen receptor (Homo sapiens) (UniProt P03372); assay: qHTS assay for small molecule agonists of estrogen receptor alpha signaling (AID 588514; calls by dose curve;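 note: 0% = vehicle only and 100% = reference agonist; nearly all actives have a fitted effect of over 70% in size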)
In short: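 Reporter-gene assay. […] controls beta-lactamase in HEK 293 GripTite cells; after 18 hrs with compound, CCF4 substrate is added for 2 hrs and fluorescence is read.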

[6] = biological target: Peroxisome proliferator-activated receptor delta (Homo sapiens) (UniProt Q03181); assay: qHTS assay for small molecule agonists of peroxisome proliferator-activated receptor delta signaling (AID 588534; calls by dose curve;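 note: 0% = DMSO basal wells and 100% = positive control agonist at 10 µM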)
In short: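 Reporter cells were plated and held 5 hrs at 37 C before compounds were added. After 18 hrs at 37 C, CCF4 dye was loaded for 2 hrs at RT and fluorescence measured.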

[7] = biological target: Vitamin D3 receptor (Homo sapiens) (UniProt P11473); assay: qHTS assay for small molecule antagonists of vitamin D receptor signaling (AID 588541; calls by dose curve;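 note: receptor activated by calcitriol during compound treatment; % is set by controls: 0 for no effect and ±100 for the full control effect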)
In short: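 VDR-UAS-bla HEK293T cells (2000/well, 2% charcoal-stripped FBS) were treated with titrated compounds plus 1-alpha,25-dihydroxyvitamin D3 (50 nM or 3 nM final) for 16 h at 37 C. CCF4 beta-lactamase fluorescence was read; Hill fits gave IC50.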

[8] = biological target: Vitamin D3 receptor (Homo sapiens) (UniProt P11473); assay: qHTS assay for small molecule agonists of vitamin D receptor signaling (AID 588543; calls by dose curve;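 note: 0% = DMSO basal and 100% = reference agonist control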)
In short: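 Reporter cells (HEK293T, VDR-UAS-bla) were seeded in medium with 2% charcoal-stripped serum and incubated 5 h, then compounds in concentration series were added for 16 h at 37 °C. Stimulation was scaled between DMSO basal and 50 nM 1α,25-dihydroxyvitamin D3.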

[9] = biological target: Thyroid hormone receptor beta (Homo sapiens) (UniProt P10828); assay: qHTS assay for small molecule antagonists of thyroid hormone receptor beta signaling (AID 588547; active = well fitted inhibition curve with a large enough effect in the signal ratio, with a control signal flat, not every such curve was filed as active; the % refers to the signal ratio;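 note: cells stimulated with 0.4 nM T3 agonist during compound exposure; % is set by controls: 0 for no effect and ±100 for the full control effect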); conditions: TR-UAS-bla HEK293, beta-lactamase ratio, antagonist mode, 18 h
In short: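 TR-UAS-bla GripTite HEK293 cells in 2% charcoal/dextran FBS medium were preincubated 4 h at 37 C, given compound (0.59 nM to 92 uM) plus 0.4 nM T3 (final) for 18 h, then CCF4 for 2 h at RT; Hill fit gave IC50.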

[10] = qHTS assay for small molecule activators of the nuclear factor-kappa B (NF-kB) signaling pathway (AID 651749; active = well fitted activation curve with a large enough effect in the signal ratio; the % refers to the signal ratio; note: % of control where 0% means no effect); conditions: NF-kB-bla ME-180 cells, beta-lactamase FRET ratio, 16 h; stronger effect = higher value
In short: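 ME-180 cells stably carrying a beta-lactamase reporter under an NF-kB response element were exposed to compound or DMSO vehicle for 16 hr at 37C, 5% CO2. Pathway activation was read by FRET, since reporter expression disrupts FRET.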

[11] = qHTS assay for small molecule antagonists of the retinoid-related orphan receptor gamma (ROR-gamma) signaling pathway - cell viability counter screen (AID 720652; active = well fitted curve in the direction sought with a large enough effect in the repeat runs; an effect the other way counts as inactive or inconclusive;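 note: CHO reporter cells with doxycycline-induced ROR-gamma expression; compound exposure lasted 16 hr before ATP read; % is set by controls: 0 for no effect and ±100 for the full control effect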)
In short: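 Cytotoxicity is quantified via intracellular ATP (CellTiter-Glo luminescence) in doxycycline-induced CHO ROR response element-luciferase reporter cells treated with compound for 16 hr at 37 C, 5% CO2.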

[12] = Cell Viability - LYMP2-004 (AID 966);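 note: plate controls were DMSO only for no effect and tetraoctylammonium bromide control for full effect; nearly all actives have a fitted effect of over 65% in size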
In short: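 Acute toxicity is scored as a concentration-dependent drop in intracellular ATP, quantified by luciferase luminescence, in human lymphoblastoid cells exposed to compound for 24 hr. AC50 derives from Hill-equation modelling.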

[13] = biological target: Glucocorticoid receptor (Homo sapiens) (UniProt P04150); assay: qHTS assay for small molecule agonists of glucocorticoid receptor signaling (AID 588532; active = well fitted curve in the direction sought with a large enough effect in the signal ratio, with a control signal flat; the % refers to the signal ratio;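 note: 100% = dexamethasone at 0.1 µM and 0% = DMSO only wells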); conditions: HeLa MMTV-bla, beta-lactamase ratio, agonist, 18 h; stronger effect = higher value; percent of dexamethasone control, DMSO zero
In short: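 Stimulation of a glucocorticoid response element-driven beta-lactamase gene was measured in HeLa cells. Responses were scaled between DMSO basal and 0.1 uM dexamethasone, then fitted for half-maximal stimulation.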

[14] = biological target: Glucocorticoid receptor (Homo sapiens) (UniProt P04150); assay: qHTS assay for small molecule antagonists of glucocorticoid receptor signaling (AID 588533; active = well fitted inhibition curve with a large enough effect in the signal ratio, with a control signal flat, not every such curve was filed as active; the % refers to the signal ratio)
In short: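 Antagonist-mode qHTS: compound titrations added to GRE-bla HeLa cells, then dexamethasone 2 nM final; 18 h, 37 C. CCF4 FRET fluorescence normalized to dexamethasone and DMSO; IC50 from Hill fit.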

[15] = biological target: Peroxisome proliferator-activated receptor gamma (Homo sapiens) (UniProt P37231); assay: qHTS assay for small molecule agonists of peroxisome proliferator-activated receptor gamma signaling (AID 588536; active = well fitted curve in the direction sought with a large enough effect in the signal ratio, with a control signal flat, not every such curve was filed as active; the % refers to the signal ratio;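 note: 0% = DMSO basal wells and 100% = rosiglitazone at 2 µM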)
In short: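 GeneBLAzer PPAR-gamma-UAS-bla HEK293 cells in 1% charcoal/dextran-treated FBS medium were treated 16 h at 37 C with compounds. Beta-lactamase activity was read by CCF4 ratio (460/530 nm). Response was normalized to 2 uM rosiglitazone (100%) and DMSO, then Hill-fitted for EC50 and efficacy.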

[16] = biological target: Peroxisome proliferator-activated receptor gamma (Homo sapiens) (UniProt P37231); assay: qHTS assay for small molecule antagonists of peroxisome proliferator-activated receptor gamma signaling (AID 588537; active = well fitted inhibition curve with a large enough effect in the signal ratio, with a control signal flat, not every such curve was filed as active; the % refers to the signal ratio;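 note: reporter cells co-stimulated with 50 nM rosiglitazone agonist during compound treatment; % of control where 0% means no effect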)
In short: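 PPAR-gamma-UAS-bla HEK293 cells (3000/well, 1% charcoal/dextran-stripped FBS) were preincubated 6-6.5 h at 37 C, given titrated compounds, then stimulated with 50 nM rosiglitazone for 16 h. Beta-lactamase activity was read with CCF4 dye; IC50 came from Hill fits.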

[17] = qHTS assay for small molecule agonists of the antioxidant response element (ARE) signaling pathway measured by Nrf2-dependant transcriptional activity (AID 720636; active = well fitted curve in the direction sought with a large enough effect in the repeat runs; an effect the other way counts as inactive or inconclusive;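 note: HepG2 cells with an ARE-driven luciferase reporter; % of control where 0% means no effect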)
In short: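 HepG2 ARE-luc reporter line, 1% dialyzed FBS; 6 hr attachment at 37 C, compound pinned in, 16 hr at 37 C/5% CO2; ONE-Glo, 30 min RT, luminescence read.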

[18] = qHTS assay for small molecule antagonists of peroxisome proliferator-activated receptor delta signaling (AID 588535; active = well fitted inhibition curve with a large enough effect in the signal ratio, with a control signal flat, not every such curve was filed as active; the % refers to the signal ratio;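 for max response: cells co-treated with a PPAR-delta agonist as stimulator during compound exposure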); conditions: HEK293T PPARd-UAS-bla, beta-lactamase FRET ratio, 18 h; 460 nm channel
In short: (§1)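 GeneBLAzer PPAR-delta-UAS-bla HEK293T cells in medium with 2% charcoal/dextran FBS were preincubated 5 hrs at 37 C, then given compounds, incubated 18 hrs at 37 C, and read by CCF4 beta-lactamase fluorescence; IC50 from Hill fits.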

[19] = biological target: Peroxisome proliferator-activated receptor delta (Homo sapiens) (UniProt Q03181); assay: as above
In short: as §1

[20] = qHTS assay for small molecule agonists of the antioxidant response element (ARE) signaling pathway (AID 651741; active = well fitted activation curve with a large enough effect in the signal ratio; the % refers to the signal ratio; note: % of control where 0% means no effect)
In short: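 ARE-bla HepG2 cells (beta-lactamase reporter under ARE control) were plated at 2,000 cells/well, preincubated 5 h at 37 C/5% CO2, then treated with DMSO-dissolved compounds for 16 h at 37 C; LiveBLAzer B/G FRET substrate added, fluorescence read after 2 h at room temperature.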

Chain of Thyroid hormone receptor beta (Homo sapiens) (P10828 whole entry, looked up): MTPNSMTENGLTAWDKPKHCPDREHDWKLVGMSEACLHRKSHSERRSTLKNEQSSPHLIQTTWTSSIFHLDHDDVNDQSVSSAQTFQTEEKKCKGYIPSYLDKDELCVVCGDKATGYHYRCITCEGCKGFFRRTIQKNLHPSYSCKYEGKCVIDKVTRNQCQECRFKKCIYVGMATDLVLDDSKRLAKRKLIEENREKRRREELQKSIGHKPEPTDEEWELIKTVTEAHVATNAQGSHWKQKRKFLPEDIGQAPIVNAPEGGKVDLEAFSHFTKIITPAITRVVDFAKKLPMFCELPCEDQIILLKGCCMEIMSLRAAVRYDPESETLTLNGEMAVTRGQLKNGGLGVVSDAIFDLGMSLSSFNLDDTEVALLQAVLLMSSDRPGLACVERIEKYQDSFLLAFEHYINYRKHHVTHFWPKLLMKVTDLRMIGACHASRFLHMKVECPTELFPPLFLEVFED
Chain of Peroxisome proliferator-activated receptor gamma (Homo sapiens) (P37231 whole entry, looked up): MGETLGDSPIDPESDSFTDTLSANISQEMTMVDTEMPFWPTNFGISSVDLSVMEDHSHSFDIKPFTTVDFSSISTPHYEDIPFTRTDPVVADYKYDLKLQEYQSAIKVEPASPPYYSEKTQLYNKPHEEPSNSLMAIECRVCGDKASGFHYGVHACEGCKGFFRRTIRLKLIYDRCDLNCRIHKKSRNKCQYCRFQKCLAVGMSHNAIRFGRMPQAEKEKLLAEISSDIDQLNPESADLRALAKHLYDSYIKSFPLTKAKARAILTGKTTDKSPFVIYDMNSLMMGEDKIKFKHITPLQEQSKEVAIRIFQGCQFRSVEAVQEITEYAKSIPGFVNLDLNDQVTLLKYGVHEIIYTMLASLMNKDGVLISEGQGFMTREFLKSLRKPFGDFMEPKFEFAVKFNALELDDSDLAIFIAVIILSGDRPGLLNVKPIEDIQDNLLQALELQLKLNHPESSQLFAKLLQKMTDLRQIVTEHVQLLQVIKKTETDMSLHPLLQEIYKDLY
Chain of Glucocorticoid receptor (Homo sapiens) (P04150 whole entry, looked up): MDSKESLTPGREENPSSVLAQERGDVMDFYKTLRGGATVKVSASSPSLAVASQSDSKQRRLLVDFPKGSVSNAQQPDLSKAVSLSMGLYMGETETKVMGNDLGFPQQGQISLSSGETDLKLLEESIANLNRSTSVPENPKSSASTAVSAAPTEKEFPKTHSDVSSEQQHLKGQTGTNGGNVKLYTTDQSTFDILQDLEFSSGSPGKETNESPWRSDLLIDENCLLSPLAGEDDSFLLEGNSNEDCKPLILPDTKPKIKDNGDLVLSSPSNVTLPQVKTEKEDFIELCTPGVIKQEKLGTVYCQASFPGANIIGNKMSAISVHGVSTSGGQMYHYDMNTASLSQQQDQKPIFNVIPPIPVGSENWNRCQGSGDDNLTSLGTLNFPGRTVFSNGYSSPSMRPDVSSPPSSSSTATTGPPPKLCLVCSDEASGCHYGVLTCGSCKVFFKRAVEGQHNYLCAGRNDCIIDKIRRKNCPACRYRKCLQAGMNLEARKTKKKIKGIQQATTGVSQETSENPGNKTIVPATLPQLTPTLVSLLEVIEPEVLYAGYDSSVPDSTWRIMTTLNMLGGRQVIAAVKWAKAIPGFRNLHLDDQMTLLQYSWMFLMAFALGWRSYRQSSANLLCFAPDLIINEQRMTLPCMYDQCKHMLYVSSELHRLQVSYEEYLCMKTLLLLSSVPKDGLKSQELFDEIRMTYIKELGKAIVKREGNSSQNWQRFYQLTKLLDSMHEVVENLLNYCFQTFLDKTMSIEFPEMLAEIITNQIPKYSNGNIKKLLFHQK
Chain of Vitamin D3 receptor (Homo sapiens) (P11473 whole entry, looked up): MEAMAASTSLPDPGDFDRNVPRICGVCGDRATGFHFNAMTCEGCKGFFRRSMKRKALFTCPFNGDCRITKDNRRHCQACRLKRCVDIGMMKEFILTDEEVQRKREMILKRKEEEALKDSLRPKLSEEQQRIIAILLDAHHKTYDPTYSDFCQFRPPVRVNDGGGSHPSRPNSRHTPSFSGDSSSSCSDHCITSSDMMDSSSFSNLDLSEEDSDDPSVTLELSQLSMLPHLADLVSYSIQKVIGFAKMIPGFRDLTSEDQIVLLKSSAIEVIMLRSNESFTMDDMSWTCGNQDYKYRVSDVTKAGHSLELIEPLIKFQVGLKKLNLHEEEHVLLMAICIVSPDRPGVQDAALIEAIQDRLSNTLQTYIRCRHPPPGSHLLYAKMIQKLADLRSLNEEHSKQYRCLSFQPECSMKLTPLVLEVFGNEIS
Chain of Peroxisome proliferator-activated receptor delta (Homo sapiens) (Q03181 whole entry, looked up): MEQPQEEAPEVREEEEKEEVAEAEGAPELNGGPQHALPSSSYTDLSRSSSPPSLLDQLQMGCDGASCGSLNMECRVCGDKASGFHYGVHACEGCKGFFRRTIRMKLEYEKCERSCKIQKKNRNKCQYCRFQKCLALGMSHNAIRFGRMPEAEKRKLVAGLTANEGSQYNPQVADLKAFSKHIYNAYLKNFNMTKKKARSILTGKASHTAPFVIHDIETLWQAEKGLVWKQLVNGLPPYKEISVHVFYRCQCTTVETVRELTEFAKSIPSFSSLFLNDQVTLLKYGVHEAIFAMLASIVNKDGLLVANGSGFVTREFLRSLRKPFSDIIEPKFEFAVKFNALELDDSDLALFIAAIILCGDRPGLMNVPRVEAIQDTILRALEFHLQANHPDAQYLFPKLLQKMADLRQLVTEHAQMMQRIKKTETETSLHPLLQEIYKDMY
Chain of Estrogen receptor (Homo sapiens) (P03372 whole entry, looked up): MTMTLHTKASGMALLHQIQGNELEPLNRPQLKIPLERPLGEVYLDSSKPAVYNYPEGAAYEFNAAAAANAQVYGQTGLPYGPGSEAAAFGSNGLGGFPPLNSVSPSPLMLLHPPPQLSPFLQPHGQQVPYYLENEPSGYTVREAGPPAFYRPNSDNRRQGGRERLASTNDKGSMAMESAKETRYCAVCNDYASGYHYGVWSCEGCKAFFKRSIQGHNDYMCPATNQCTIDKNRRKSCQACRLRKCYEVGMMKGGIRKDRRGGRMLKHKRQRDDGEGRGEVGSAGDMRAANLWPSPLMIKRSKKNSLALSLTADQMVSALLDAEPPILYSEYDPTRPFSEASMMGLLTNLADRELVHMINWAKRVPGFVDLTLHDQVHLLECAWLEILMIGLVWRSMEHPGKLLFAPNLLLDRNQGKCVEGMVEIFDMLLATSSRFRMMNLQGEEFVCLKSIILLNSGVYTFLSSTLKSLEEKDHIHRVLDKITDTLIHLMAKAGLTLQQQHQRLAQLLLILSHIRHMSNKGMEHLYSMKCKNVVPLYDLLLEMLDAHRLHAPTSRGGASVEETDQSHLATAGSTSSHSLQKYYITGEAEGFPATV

Nc1ccc(-c2ccccc2)cc1
inactive: Potency [1] | outcome [2] | Potency [3] | Potency [4] | Potency [5] | outcome [6] | outcome [7] | outcome [8] | activity change % (negative = inhibition) [9] -2.45% | activation [10] -0.257% | Potency [11]

C=CCCl
inactive: Potency [1] | outcome [2] | Potency [12] | Potency [3] | Potency [4] | Potency [5] | activation [13] 2.78% | outcome [14] | outcome [6] | outcome [15] | Potency [16] | outcome [7] | outcome [8] | activity change % (negative = inhibition) [9] -1.64% | activation [10] -0.803% | Potency [17] | Potency [11]

Nc1ncc([N+](=O)[O-])s1
30.2%: max response [18]
inactive: Potency [1] | outcome [2] | Potency [3] | Potency [4] | Potency [5] | outcome [14] | outcome [6] | outcome [19] | outcome [15] | outcome [7] | activation [10] 0.765% | Potency [17] | Potency [11]

Nn1cnnc1
-17.8%: max response [18]
inactive: Potency [1] | outcome [2] | Potency [12] | Potency [3] | Potency [4] | Potency [5] | activation [13] -5.65% | outcome [14] | outcome [6] | outcome [19] | Potency [16] | outcome [7] | outcome [8] | activity change % (negative = inhibition) [9] 12.8% | activation [10] -1.28% | Potency [17]

Cc1ccc(N)cc1Cl
inactive: Potency [1] | outcome [2] | Potency [12] | Potency [3] | Potency [4] | Potency [5] | outcome [15] | Potency [16] | outcome [7] | outcome [8] | activity change % (negative = inhibition) [9] -8.08% | activation [10] -0.096% | Potency [17] | Potency [11]

FC(Cl)(Cl)Cl
inactive: Potency [1] | outcome [2] | Potency [12] | Potency [3] | activation [13] 0.534% | outcome [14] | Potency [16] | outcome [7] | outcome [8] | Potency [17] | Potency [11]

Cc1ccc2c(C)cccc2c1
16.7%: max response [18]
inactive: Potency [1] | Potency [12] | Potency [3] | Potency [5] | activation [13] -2.73% | outcome [14] | outcome [6] | outcome [19] | outcome [15] | Potency [16] | activity change % (negative = inhibition) [9] 8.64% | Potency [17] | Potency [11]

C1CC2OC2CC1C1CO1 (stereo unspecified)
13.2%: max response [18]
inactive: Potency [1] | outcome [2] | Potency [12] | Potency [5] | outcome [6] | outcome [19] | outcome [15] | Potency [16] | outcome [7] | activity change % (negative = inhibition) [9] 7.88% | Potency [20] | activation [10] -0.692% and -2.3% | Potency [11]

O=[N+]([O-])c1ccc(Cl)c(Cl)c1Cl
inactive: outcome [2] | Potency [12] | Potency [3] | Potency [4] | Potency [5] | outcome [6] | outcome [19] | outcome [15] | outcome [8] | activation [10] 0.972% | Potency [17] | Potency [11]
active: activity change, negative = cytotoxicity [1] -117%
-19.7%: max response [18]
